Screening data: PubChem, several laboratories
phage Ecoli inh – growth loss of phage-infected E. coli, primary screen, RecBCD inhibitor project, absorbance, with phage, HTS | actives 0.26% (n = 360,000) | inhibition, % at 11.9 µM; in the data active means inhibition above about 11%
AddAB inh – growth inhibition of E. coli expressing H. pylori AddAB, primary screen, AddAB inhibitor project, absorbance | actives 0.29% (n = 330,000) | inhibition, % at 11.9 µM; in the data active means inhibition above about 12%
E coli growth-1 – E. coli growth inhibition, primary screen, OD600. Escherichia coli growth, 23 h; stronger effect = lower value. OD600 absorbance (concentration not given with the values). actives 0.21% (n = 330,000);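 active means OD600 absorbance below the run mean of sample wells minus 3.6 SD, in any replicate, cut at about 0.56 in these data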
E coli growth-2 – E. coli V3065 growth inhibition, primary screen, counter-screen for AddAB inhibitor project, absorbance, OD600; AID 449728, 2010; actives 0.27% (n = 330,000); inhibition, % at 11.9 µM; 18 h;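 active means inhibition above the campaign's mean inhibition across all tested compounds plus 3 SD, cut at about 9.9% in these data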;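 further: uninfected addAB+ strain grown without phage in ampicillin broth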
Tat transport – E. coli Tat export inhibitors, primary screen, MC4100, TorA-mCherry reporter, fluorescence, single point | inhibition, % at 10 µM | actives 0.036% (n = 340,000);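 active means mean replicate inhibition at least 50% and at least half of replicates individually reaching 50%; inconclusive means only one of the two criteria met; inactive means neither criterion met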;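 further: exported cargo escapes ClpAP degradation while cytoplasmic cargo is degraded and loses fluorescence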
AddAB confirm – growth loss of phage-infected E. coli expressing H. pylori AddAB, confirmation, AddAB inhibitor project, absorbance, E. coli V3065, T4 phage, triplicate; shares compounds with AddAB inh; OD; T4 phage with gene 2 nonsense mutations; inhibition, % at 11.9 µM; actives 64% (n = 880);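 active means mean inhibition above a set limit taken from the earlier primary screen, cut at about 13% in these data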;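 further: higher means less bacterial growth since AddAB block lets phage replicate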
RecBCD counter – growth loss of RecBCD+ E. coli with mutant T4 phage, counter-screen for AddAB inhibitor project, absorbance, V66 E. coli; shares compounds with AddAB inh; OD growth; inhibition, % at 11.9 µM; actives 73% (n = 880);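 active means mean inhibition above the mean of solvent-only control wells plus 3 SD, cut at about 4% in these data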;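 further: optical density read after an 18 h incubation at 37 °C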
Bact viability – bacterial viability inhibition counter-screen, confirmation, counter-screen for AddAB inhibitor project, absorbance; shares compounds with AddAB inh; absorbance (AddAB counterscreen); inhibition, % at 11.9 µM; actives 35% (n = 880); in the data active means inhibition above about 25%
RecBCD conf – growth loss of phage-infected RecBCD+ E. coli, confirmation, RecBCD inhibitor project, absorbance, E. coli V66, T4 gene 2 phage | shares compounds with phage Ecoli inh | E. coli V66 + T4 2- phage, growth OD | inhibition, % at 11.9 µM | AID 651982, 2013 | actives 45% (n = 890);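 active means mean inhibition over triplicates exceeding the hit threshold derived in the original primary screen, cut at about 11% in these data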
Ecoli viability – E. coli viability inhibition, counter-screen for RecBCD inhibitor project, absorbance, high throughput | shares compounds with phage Ecoli inh | absorbance (OD) growth | inhibition, % at 11.9 µM | actives 29% (n = 890); in the data active means inhibition above about 20%;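 further: E. coli strain V66 grown with compound alone and no phage infection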
AddAB counter – growth loss of phage-infected AddAB-carrying E. coli, confirmation, counter-screen for RecBCD inhibitor project, absorbance, E. coli V3065, T4 phage. shares compounds with phage Ecoli inh. E. coli expressing H. pylori AddAB + T4 phage, OD growth; gene 2 mutant T4, recBCD-deleted host. inhibition, % at 11.9 µM. actives 45% (n = 890). AID 651984, 2013;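 active means mean inhibition above the solvent-only control wells' mean plus 3 SD, cut at about 22% in these data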;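 further: higher means less bacterial growth from phage killing when AddAB is blocked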
Of the large screens only hits and unclear results are named; the others gave an inactive call (follow-up assays come after a bar, where shown). Compounds with a hit are over-represented: about 0.5% of the library has one in this group of screens.

COc1ccc(S(=O)(=O)N(Cc2ccc(OC)c(OC)c2)Cc2ccco2)cc1	none
O=C(Oc1c(Cl)cc(Cl)c2cccnc12)c1cccs1	phage Ecoli inh 42, AddAB inh 40, E coli growth-1 0.14, E coli growth-2 43 | AddAB confirm 51 | RecBCD counter 53 | Bact viability 56 | RecBCD conf 44 | Ecoli viability 53 | AddAB counter 41
CC1CCc2cc(F)cc3c(=O)c(C(=O)O)cn1c23 (stereo not drawn)	phage Ecoli inh 100, AddAB inh 100, E coli growth-1 0.062, E coli growth-2 100, Tat transport 56 | AddAB confirm 99 | RecBCD counter 31 | Bact viability 100 | RecBCD conf 102 | Ecoli viability 103 | AddAB counter 102
Cc1cc(C)nc(Nc2cccc(C(F)(F)F)c2)n1	none
Cc1cccc(NC(=O)c2ccc([N+](=O)[O-])o2)n1	phage Ecoli inh 16, AddAB inh 30, E coli growth-1 0.53, E coli growth-2 38 | AddAB confirm 100 | RecBCD counter 13 | Bact viability 40 | RecBCD conf inactive | Ecoli viability inactive | AddAB counter 61
O=C1CN(/N=C/c2ccc([N+](=O)[O-])o2)C(=O)N1	phage Ecoli inh 77, AddAB inh 99, E coli growth-2 99 (no result: E coli growth-1, Tat transport) | AddAB confirm 100 | RecBCD counter 40 | Bact viability 101 | RecBCD conf 49 | Ecoli viability 72 | AddAB counter 100
O=C(N/N=C/c1ccc([N+](=O)[O-])o1)c1ccncc1	phage Ecoli inh 23, AddAB inh 94, E coli growth-2 18 (no result: E coli growth-1, Tat transport) | AddAB confirm 97 | RecBCD counter 19 | Bact viability 33 | RecBCD conf 16 | Ecoli viability inactive | AddAB counter 64
CCCCCCn1cc(C(=O)OCC)c(=O)c2cc(F)c(F)cc21	none
CCn1cc(C(=O)NCC(C)C)c(=O)c2cc(F)c(N3CCN(C)CC3)cc21	phage Ecoli inh 87, AddAB inh 99, E coli growth-1 0.075, E coli growth-2 100 (no result: Tat transport) | AddAB confirm 100 | RecBCD counter 100 | Bact viability 101 | RecBCD conf 90 | Ecoli viability 101 | AddAB counter 102
CCC(C)NC(=O)c1cn(CC)c2cc(N3CCN(C)CC3)c(F)cc2c1=O (stereo not drawn)	phage Ecoli inh 94, AddAB inh 99, E coli growth-1 0.075, E coli growth-2 95 (no result: Tat transport) | AddAB confirm 100 | RecBCD counter 99 | Bact viability 100 | RecBCD conf 99 | Ecoli viability 99 | AddAB counter 100
Cc1ccnc(NC(=O)c2ccc([N+](=O)[O-])o2)c1	phage Ecoli inh 13, AddAB inh 27, E coli growth-2 33 | AddAB confirm 99 | RecBCD counter 9.8 | Bact viability 30 | RecBCD conf inactive | Ecoli viability inactive | AddAB counter 75
O=C1c2ccccc2NC(c2cccc(F)c2)N1Cc1ccccc1 (stereo not drawn)	none
C/C(=N\N=C1\NC(=O)C(CC(=O)O)S1)c1ccccn1 (stereo not drawn)	phage Ecoli inh 26, AddAB inh 19, E coli growth-2 17 (no result: E coli growth-1, Tat transport) | AddAB confirm 26 | RecBCD counter 22 | Bact viability inactive | RecBCD conf 22 | Ecoli viability 25 | AddAB counter 28
O=C1/C(=C/c2cccnc2)Oc2cc(OS(=O)(=O)c3ccccc3)ccc21	Tat transport inconclusive (no result: phage Ecoli inh)
COc1ccc(C2CC(=O)C=C(c3cccc(OCc4ccccc4)c3)C2)cc1 (stereo not drawn)	none (no result: phage Ecoli inh, AddAB inh, E coli growth-2, Tat transport)
Fc1ccc(-c2csc(C=Cc3ccc4c(c3)OCO4)n2)cc1	none (no result: phage Ecoli inh, AddAB inh, E coli growth-2, Tat transport)
Brc1ccc(N/N=C(/N=Nc2nn[nH]n2)c2ccccc2)cc1	phage Ecoli inh 26, AddAB inh 30, E coli growth-2 30 (no result: E coli growth-1) | AddAB confirm 22 | RecBCD counter 26 | Bact viability 25 | RecBCD conf 21 | Ecoli viability 23 | AddAB counter 28
O=C(NCc1ccccc1)C1=CC(c2csc3ccccc23)CC(OCc2ccc(CO)cc2)O1 (stereo not drawn)	none (no result: phage Ecoli inh, AddAB inh, E coli growth-2, Tat transport)
CC1CCc2c(N3CCC(O)CC3)c(F)cc3c(=O)c(C(=O)O)cn1c23 (stereo not drawn)	phage Ecoli inh 103, AddAB inh 101, E coli growth-1 0.059, E coli growth-2 102, Tat transport 60 | AddAB confirm 96 | RecBCD counter 99 | Bact viability 97 | RecBCD conf 102 | Ecoli viability 103 | AddAB counter 103
CC(C)(C)C1C=C(C(=O)N2CCN(Cc3ccc4c(c3)OCO4)CC2)OC(OCCCCO)C1 (stereo not drawn)	none (no result: phage Ecoli inh, AddAB inh, E coli growth-2, Tat transport)
CCOc1ccc(NC(=O)c2ccc(NC(=O)c3cn4c5c(c(N6CCN(C)CC6)c(F)cc5c3=O)OCC4C)cc2)cc1 (stereo not drawn)	phage Ecoli inh 99, AddAB inh 95, E coli growth-1 0.067, E coli growth-2 97, Tat transport 88 | AddAB confirm 100 | RecBCD counter 100 | Bact viability 99 | RecBCD conf 103 | Ecoli viability 104 | AddAB counter 104
CN1CCCC1CCNC(=O)c1cccc2c1C(=O)c1ccc(N3CCCC3)cc1S2(=O)=O (stereo not drawn)	none (no result: phage Ecoli inh, AddAB inh, E coli growth-2, Tat transport)
Cc1ccc(C(=O)NS(=O)(=O)c2ccc(N=NN(C)C)cc2)cc1	phage Ecoli inh 13, AddAB inh 100, E coli growth-2 70 | AddAB confirm inactive | RecBCD counter inactive | Bact viability inactive | RecBCD conf inactive | Ecoli viability inactive | AddAB counter inactive
O=C(NNC(=O)c1ccc2ccccc2c1O)c1ccccc1Cl	phage Ecoli inh 12, AddAB inh 14, E coli growth-2 15 | AddAB confirm inactive | RecBCD counter 10 | Bact viability inactive | RecBCD conf inactive | Ecoli viability inactive | AddAB counter inactive
O=S1(=O)C2CC3CC[C@]2(CN1Cc1cccc(F)c1)O3 (stereo partly drawn)	none (no result: phage Ecoli inh, AddAB inh, E coli growth-2, Tat transport)
